According to the supplement of paper PMC10849652:
Targets with a hit are over-represented here; the source holds about 8,800 in all. About 0.5% of all pairs of compound and target were hits.

Key:
Assay in all cases: log2 fold change, soluble protein after heating vs DMSO (PISA); higher = thermal stabilisation; K562 lysate, 10 uM; active = over 0.2 and 3.5 SD of the protein, either way, in both replicates (recomputed)
vemurafenib = compound: CCCS(=O)(=O)Nc1ccc(F)c(C(=O)c2c[nH]c3ncc(-c4ccc(Cl)cc4)cc23)c1F [vemurafenib]
Procedure, shortened: (§1)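 Quantification was by TMTpro 16plex LC-MS/MS with equalised channel sums, applied to the supernatant after 21,000xg for 90 min. Samples were crude K562 extract at 1 mg/mL protein in PBS pH 7.4 with 1 mM MgCl2, treated with 10 μM compound for 30 min, heated for 3 min across 48°C-58°C, pooled and brought to 0.5% NP-40 at 4°C. Values are log-two fold changes in thermal stability relative to solvent controls, from duplicates.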

[1] = compound: CCCS(=O)(=O)Nc1ccc(F)c(C(=O)c2c[nH]c3ncc(Cl)cc23)c1F
Procedure, shortened: as §1

barasertib = compound: CCN(CCCOc1ccc2c(Nc3cc(CC(=O)Nc4cccc(F)c4)[nH]n3)ncnc2c1)CCOP(=O)(O)O [barasertib]
Procedure, shortened: as §1

[2] = compound: CC[C@@H]1C(=O)N(C)c2cnc(Nc3ccc(C(=O)NC4CCN(C)CC4)cc3OC)nc2N1C1CCCC1
Procedure, shortened: as §1

volasertib = compound: CC[C@@H]1C(=O)N(C)c2cnc(Nc3ccc(C(=O)N[C@H]4CC[C@H](N5CCN(CC6CC6)CC5)CC4)cc3OC)nc2N1C(C)C [volasertib]
Procedure, shortened: as §1

[3] = compound: CCn1c(C(=O)N(C2CC2)C2CC2)cc2c3c(ncn3C)c(Nc3cc(C)n(C)n3)nc21
Procedure, shortened: as §1

[4] = compound: CCn1cc(-c2ccnc3[nH]c(-c4cccc(CN(C)C)c4)cc23)c(-c2ccc(NC(=O)N(C)C)cc2)n1
Procedure, shortened: as §1

[5] = compound: CN1CCC(CNc2ccc3ncc(-c4cccc(OC(F)(F)F)c4)n3n2)CC1
Procedure, shortened: as §1

saracatinib = compound: CN1CCN(CCOc2cc(OC3CCOCC3)c3c(Nc4c(Cl)ccc5c4OCO5)ncnc3c2)CC1 [saracatinib]
Procedure, shortened: as §1

sotrastaurin = compound: CN1CCN(c2nc(C3=C(c4c[nH]c5ccccc45)C(=O)NC3=O)c3ccccc3n2)CC1 [sotrastaurin]
Procedure, shortened: as §1

Measured: log2 fold change

MYCBP2 (UniProt O75592)
inactive: vemurafenib -0.026 | [1] 0.036 | barasertib 0.037 | [2] 0.017 | volasertib -0.019 | [3] -0.01 | [4] -0.117 | [5] 0.083 | saracatinib 0.033 | sotrastaurin -0.029

NCAPG (UniProt Q9BPX3)
Sequence of UniProt Q9BPX3 (Q9BPX3 whole entry, looked up): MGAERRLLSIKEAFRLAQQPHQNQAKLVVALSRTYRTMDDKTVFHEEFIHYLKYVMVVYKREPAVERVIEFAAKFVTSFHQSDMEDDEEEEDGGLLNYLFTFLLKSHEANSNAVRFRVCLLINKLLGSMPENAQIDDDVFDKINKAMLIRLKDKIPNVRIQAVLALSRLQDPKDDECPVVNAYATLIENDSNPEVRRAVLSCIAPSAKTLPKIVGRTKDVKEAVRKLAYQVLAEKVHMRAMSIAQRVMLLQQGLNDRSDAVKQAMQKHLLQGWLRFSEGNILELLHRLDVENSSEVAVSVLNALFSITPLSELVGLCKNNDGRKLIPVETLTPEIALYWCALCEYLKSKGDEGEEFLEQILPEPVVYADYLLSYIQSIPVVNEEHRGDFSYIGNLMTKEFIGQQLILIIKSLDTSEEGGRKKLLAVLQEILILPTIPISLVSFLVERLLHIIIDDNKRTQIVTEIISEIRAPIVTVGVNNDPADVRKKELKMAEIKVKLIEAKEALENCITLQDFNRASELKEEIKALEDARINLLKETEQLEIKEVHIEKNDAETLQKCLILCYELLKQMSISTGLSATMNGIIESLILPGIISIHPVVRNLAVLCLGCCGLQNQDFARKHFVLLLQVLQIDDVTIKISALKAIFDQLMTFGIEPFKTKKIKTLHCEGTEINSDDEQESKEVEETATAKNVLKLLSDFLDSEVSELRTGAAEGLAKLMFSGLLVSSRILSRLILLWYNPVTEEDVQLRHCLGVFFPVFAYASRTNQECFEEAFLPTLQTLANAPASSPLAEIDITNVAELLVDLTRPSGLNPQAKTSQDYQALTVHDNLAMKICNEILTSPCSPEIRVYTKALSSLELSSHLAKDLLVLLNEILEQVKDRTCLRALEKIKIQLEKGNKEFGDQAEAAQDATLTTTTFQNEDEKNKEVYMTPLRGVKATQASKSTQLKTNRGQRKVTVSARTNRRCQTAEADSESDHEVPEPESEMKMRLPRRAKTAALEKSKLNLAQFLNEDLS
inactive: vemurafenib -0.013 | [1] 0.021 | barasertib 0.018 | [2] -0.057 | volasertib -0.023 | [3] 0.015 | [4] -0.05 | [5] -0.024 | saracatinib 0.001 | sotrastaurin -0.011

NELFCD (UniProt Q8IXH7)
inactive: vemurafenib 0.014 | [1] 0.037 | barasertib 0.047 | [2] 0.006 | volasertib -0.032 | [3] 0.02 | [4] 0.089 | [5] -0.049 | saracatinib -0.005 | sotrastaurin 0.012

OSBPL3 isoform 2 (UniProt Q9H4L5)
inactive: vemurafenib 0.018 | [1] 0.01 | barasertib 0.005 | [2] -0.053 | volasertib -0.139 | [3] 0.025 | [4] -0.013 | [5] -0.068 | saracatinib 0.04 | sotrastaurin 0.018

ORC5 (UniProt O43913)
inactive: vemurafenib -0.059 | [1] -0.001 | barasertib -0.052 | [2] -0.156 | volasertib -0.023 | [3] 0.013 | [4] -0.038 | [5] 0.01 | saracatinib -0.001 | sotrastaurin 0.024

NEDD8 (UniProt Q15843)
Sequence of UniProt Q15843 (Q15843 whole entry, looked up): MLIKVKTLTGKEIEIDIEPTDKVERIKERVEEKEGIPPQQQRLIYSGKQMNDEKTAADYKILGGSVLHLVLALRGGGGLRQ
inactive: vemurafenib 0.063 | [1] 0.019 | barasertib 0.113 | [2] -0.003 | volasertib 0.045 | [3] 0.041 | [4] 0.025 | [5] -0.107 | saracatinib 0.02 | sotrastaurin 0

MSH2 (UniProt P43246)
inactive: vemurafenib -0.014 | [1] 0.001 | barasertib 0.007 | [2] -0.033 | volasertib -0.068 | [3] 0.038 | [4] 0.003 | [5] -0.055 | saracatinib 0 | sotrastaurin 0.032

OSBP (UniProt P22059)
inactive: vemurafenib -0.052 | [1] -0.007 | barasertib -0.004 | [2] -0.076 | volasertib -0.091 | [3] 0.041 | [4] -0.045 | [5] -0.032 | saracatinib 0.011 | sotrastaurin 0.026

MTHFD1, A0A384N5Y3
inactive: vemurafenib 0.058 | [1] 0.011 | barasertib 0.017 | [2] -0.06 | volasertib -0.112 | [3] 0.059 | [4] 0.008 | [5] -0.053 | saracatinib -0.012 | sotrastaurin 0.039

NSL1 (UniProt Q96IY1)
inactive: vemurafenib -0.017 | [1] 0 | barasertib -0.06 | [2] 0.005 | volasertib 0.007 | [3] 0.048 | [4] -0.016 | [5] 0.047 | saracatinib 0.012 | sotrastaurin 0.005

MSH6 (UniProt P52701)
inactive: vemurafenib 0.024 | [1] 0.028 | barasertib 0.021 | [2] -0.109 | volasertib -0.061 | [3] 0.044 | [4] -0.035 | [5] -0.041 | saracatinib -0.003 | sotrastaurin 0.047

NIT2 (UniProt Q9NQR4)
inactive: vemurafenib -0.003 | [1] 0.005 | barasertib -0.008 | [2] 0.005 | volasertib -0.004 | [3] -0.004 | [4] 0.02 | [5] -0.013 | saracatinib -0.008 | sotrastaurin -0.012

NDUFS1 isoform 2 (UniProt P28331)
Sequence of UniProt P28331 (P28331 whole entry, looked up): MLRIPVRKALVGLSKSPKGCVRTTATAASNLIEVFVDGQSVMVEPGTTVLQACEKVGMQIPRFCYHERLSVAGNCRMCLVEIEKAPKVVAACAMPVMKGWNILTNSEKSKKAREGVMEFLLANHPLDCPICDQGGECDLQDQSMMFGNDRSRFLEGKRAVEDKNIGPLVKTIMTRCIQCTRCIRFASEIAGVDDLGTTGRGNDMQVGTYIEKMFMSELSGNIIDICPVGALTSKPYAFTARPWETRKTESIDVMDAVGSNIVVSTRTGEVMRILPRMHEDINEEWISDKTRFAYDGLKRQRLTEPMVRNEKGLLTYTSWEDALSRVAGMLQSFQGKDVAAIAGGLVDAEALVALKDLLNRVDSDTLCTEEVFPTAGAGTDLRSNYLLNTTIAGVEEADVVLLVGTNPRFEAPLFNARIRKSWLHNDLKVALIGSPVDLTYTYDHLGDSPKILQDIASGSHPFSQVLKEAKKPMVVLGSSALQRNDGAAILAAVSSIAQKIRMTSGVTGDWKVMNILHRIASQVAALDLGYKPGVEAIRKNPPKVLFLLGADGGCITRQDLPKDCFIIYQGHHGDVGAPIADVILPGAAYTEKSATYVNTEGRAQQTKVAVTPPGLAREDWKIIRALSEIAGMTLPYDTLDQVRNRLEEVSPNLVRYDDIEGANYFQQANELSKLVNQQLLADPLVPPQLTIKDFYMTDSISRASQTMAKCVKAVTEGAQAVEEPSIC
inactive: vemurafenib 0.041 | [1] 0.018 | barasertib 0.011 | [2] -0.032 | volasertib -0.001 | [3] 0.016 | [4] -0.006 | [5] -0.027 | saracatinib -0.004 | sotrastaurin 0.054

NUSAP1 (UniProt Q9BXS6)
inactive: vemurafenib 0.001 | [1] 0.009 | barasertib -0.002 | [2] 0.073 | volasertib 0.004 | [3] -0.009 | [5] 0.189 | saracatinib 0.019 | sotrastaurin -0.001
active: [4] -0.399

NCAPD3 (UniProt P42695)
inactive: vemurafenib -0.032 | [1] 0.047 | barasertib 0.06 | [2] -0.013 | volasertib -0.088 | [3] 0.035 | [4] 0.068 | [5] -0.015 | saracatinib 0.008 | sotrastaurin 0.003

NOA1 (UniProt Q8NC60)
inactive: vemurafenib 0.041 | [1] -0.009 | barasertib 0.043 | [2] 0.029 | volasertib -0.024 | [3] -0.083 | [4] -0.229 | [5] 0.028 | saracatinib 0.016 | sotrastaurin 0.037

NR2C2 isoform 2 (UniProt P49116)
Sequence of UniProt P49116 (P49116 whole entry, looked up): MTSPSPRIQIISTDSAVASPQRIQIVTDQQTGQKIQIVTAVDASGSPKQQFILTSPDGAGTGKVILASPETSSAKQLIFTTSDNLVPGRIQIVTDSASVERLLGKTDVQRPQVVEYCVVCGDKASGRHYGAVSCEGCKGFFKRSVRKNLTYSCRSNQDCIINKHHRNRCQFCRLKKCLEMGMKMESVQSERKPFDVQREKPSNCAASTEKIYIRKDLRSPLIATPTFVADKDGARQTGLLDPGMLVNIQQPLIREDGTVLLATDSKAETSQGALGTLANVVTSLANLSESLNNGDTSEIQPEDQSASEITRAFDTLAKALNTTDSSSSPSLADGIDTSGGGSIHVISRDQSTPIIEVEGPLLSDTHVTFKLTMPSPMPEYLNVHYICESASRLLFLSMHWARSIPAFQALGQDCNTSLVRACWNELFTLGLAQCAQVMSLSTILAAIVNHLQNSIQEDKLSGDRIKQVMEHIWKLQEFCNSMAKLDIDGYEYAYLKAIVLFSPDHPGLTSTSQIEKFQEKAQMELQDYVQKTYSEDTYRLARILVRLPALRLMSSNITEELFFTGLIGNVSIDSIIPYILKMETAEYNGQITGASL
inactive: vemurafenib -0.087 | [1] 0.049 | barasertib 0.017 | [2] -0.091 | volasertib -0.001 | [3] 0.003 | [4] 0.075 | [5] -0.074 | saracatinib -0.058 | sotrastaurin 0.002

NARF (UniProt Q9UHQ1)
inactive: vemurafenib 0.035 | [1] 0.035 | barasertib 0.028 | [2] 0.011 | volasertib 0.135 | [3] -0.025 | [4] -0.055 | [5] 0.014 | saracatinib 0.023 | sotrastaurin 0.049

NUDT5 (UniProt Q9UKK9)
inactive: vemurafenib -0.019 | [1] -0.001 | barasertib -0.042 | [2] 0.043 | volasertib 0.015 | [3] -0.054 | [4] -0.267 | saracatinib -0.022 | sotrastaurin 0.034
active: [5] 0.27

NSA2 (UniProt O95478)
inactive: vemurafenib -0.035 | [1] 0.101 | barasertib -0.093 | [2] 0.067 | volasertib 0.034 | [3] -0.043 | [4] -0.441 | [5] -0.221 | saracatinib -0.084

NUDT4 (UniProt Q9NZJ9)
Sequence of UniProt Q9NZJ9 (Q9NZJ9 whole entry, looked up): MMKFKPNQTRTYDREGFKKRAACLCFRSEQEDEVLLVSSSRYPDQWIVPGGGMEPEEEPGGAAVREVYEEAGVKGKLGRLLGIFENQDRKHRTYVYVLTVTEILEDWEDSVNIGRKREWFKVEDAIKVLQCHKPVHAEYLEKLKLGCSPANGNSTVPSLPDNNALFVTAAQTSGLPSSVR
inactive: vemurafenib -0.24 | [1] 0.04 | barasertib -0.032 | [2] -0.078 | volasertib -0.054 | [3] 0.082 | [4] 0.23 | [5] 0.005 | saracatinib -0.03 | sotrastaurin 0.005

NCKAP1L (UniProt P55160)
Sequence of UniProt P55160 (P55160 whole entry, looked up): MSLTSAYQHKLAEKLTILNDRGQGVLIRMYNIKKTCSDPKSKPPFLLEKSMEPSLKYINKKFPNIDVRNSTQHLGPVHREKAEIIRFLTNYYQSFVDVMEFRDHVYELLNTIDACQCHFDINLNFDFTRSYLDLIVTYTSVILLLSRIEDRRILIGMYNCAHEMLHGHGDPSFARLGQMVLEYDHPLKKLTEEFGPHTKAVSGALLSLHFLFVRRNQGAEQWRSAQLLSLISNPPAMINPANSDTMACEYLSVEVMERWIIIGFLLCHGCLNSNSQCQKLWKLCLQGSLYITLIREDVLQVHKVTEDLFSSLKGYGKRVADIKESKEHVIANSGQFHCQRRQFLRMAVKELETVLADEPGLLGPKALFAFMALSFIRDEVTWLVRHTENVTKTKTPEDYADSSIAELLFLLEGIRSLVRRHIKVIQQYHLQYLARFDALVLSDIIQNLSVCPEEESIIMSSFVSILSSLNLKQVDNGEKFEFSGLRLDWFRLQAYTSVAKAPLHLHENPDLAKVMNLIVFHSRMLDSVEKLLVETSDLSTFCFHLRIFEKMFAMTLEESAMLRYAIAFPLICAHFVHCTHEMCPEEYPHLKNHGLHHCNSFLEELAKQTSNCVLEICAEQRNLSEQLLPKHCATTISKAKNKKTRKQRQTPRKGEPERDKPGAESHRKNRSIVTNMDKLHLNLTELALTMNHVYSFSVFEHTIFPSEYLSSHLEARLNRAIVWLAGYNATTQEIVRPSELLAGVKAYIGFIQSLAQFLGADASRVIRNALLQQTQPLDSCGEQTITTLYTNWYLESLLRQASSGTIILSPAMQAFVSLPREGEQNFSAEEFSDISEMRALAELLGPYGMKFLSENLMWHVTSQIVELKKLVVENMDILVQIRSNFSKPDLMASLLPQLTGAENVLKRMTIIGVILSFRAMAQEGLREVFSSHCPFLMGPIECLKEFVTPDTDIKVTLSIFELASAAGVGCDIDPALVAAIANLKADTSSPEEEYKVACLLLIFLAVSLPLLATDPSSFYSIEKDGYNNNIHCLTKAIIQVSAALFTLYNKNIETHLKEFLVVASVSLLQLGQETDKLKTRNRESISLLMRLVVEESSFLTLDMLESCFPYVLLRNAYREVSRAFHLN
inactive: vemurafenib -0.14 | [1] 0.032 | barasertib 0.131 | [2] -0.068 | volasertib 0.004 | [3] -0.049 | [4] -0.025 | [5] -0.082 | saracatinib -0.083 | sotrastaurin 0.032

NEXN (UniProt Q0ZGT2)
inactive: vemurafenib 0.073 | [1] 0.218 | barasertib 0.101 | [2] -0.132 | volasertib 0.051 | [3] 0.075 | [4] -0.231 | [5] 0.209 | saracatinib 0.026

PBK (UniProt Q96KB5)
Sequence of UniProt Q96KB5 (Q96KB5 whole entry, looked up): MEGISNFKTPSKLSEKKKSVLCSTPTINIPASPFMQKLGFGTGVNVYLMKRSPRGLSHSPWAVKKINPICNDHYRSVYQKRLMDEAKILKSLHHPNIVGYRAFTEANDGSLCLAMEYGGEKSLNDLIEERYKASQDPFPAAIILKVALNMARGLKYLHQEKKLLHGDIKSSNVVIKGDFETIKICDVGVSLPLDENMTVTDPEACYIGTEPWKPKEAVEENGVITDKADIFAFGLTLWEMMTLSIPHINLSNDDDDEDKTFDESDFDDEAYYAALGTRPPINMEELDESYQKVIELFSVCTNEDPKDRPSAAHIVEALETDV
inactive: vemurafenib -0.006 | [1] 0.002 | barasertib -0.009 | [2] -0.069 | volasertib -0.033 | [3] 0.039 | [4] 0.043 | [5] -0.017 | saracatinib -0.018 | sotrastaurin -0.015

MSH3 (UniProt P20585)
inactive: vemurafenib -0.004 | [1] 0.048 | barasertib -0.001 | [2] 0.036 | volasertib -0.031 | [3] -0.034 | [4] -0.025 | [5] 0.031 | saracatinib 0.038 | sotrastaurin 0.039

PARP14 (UniProt Q460N5)
inactive: vemurafenib 0.067 | [1] 0.062 | barasertib 0.038 | [2] 0.007 | volasertib 0.001 | [3] 0.003 | [4] -0.08 | [5] 0.075 | saracatinib 0.119 | sotrastaurin -0.058

NCAPH (UniProt Q15003)
inactive: vemurafenib -0.015 | [1] 0.001 | barasertib 0.012 | [2] -0.046 | volasertib -0.044 | [3] 0.027 | [4] -0.057 | [5] -0.035 | saracatinib -0.016 | sotrastaurin 0.015

OPA1 isoform 2 (UniProt O60313)
Sequence of UniProt O60313 (O60313 whole entry, looked up): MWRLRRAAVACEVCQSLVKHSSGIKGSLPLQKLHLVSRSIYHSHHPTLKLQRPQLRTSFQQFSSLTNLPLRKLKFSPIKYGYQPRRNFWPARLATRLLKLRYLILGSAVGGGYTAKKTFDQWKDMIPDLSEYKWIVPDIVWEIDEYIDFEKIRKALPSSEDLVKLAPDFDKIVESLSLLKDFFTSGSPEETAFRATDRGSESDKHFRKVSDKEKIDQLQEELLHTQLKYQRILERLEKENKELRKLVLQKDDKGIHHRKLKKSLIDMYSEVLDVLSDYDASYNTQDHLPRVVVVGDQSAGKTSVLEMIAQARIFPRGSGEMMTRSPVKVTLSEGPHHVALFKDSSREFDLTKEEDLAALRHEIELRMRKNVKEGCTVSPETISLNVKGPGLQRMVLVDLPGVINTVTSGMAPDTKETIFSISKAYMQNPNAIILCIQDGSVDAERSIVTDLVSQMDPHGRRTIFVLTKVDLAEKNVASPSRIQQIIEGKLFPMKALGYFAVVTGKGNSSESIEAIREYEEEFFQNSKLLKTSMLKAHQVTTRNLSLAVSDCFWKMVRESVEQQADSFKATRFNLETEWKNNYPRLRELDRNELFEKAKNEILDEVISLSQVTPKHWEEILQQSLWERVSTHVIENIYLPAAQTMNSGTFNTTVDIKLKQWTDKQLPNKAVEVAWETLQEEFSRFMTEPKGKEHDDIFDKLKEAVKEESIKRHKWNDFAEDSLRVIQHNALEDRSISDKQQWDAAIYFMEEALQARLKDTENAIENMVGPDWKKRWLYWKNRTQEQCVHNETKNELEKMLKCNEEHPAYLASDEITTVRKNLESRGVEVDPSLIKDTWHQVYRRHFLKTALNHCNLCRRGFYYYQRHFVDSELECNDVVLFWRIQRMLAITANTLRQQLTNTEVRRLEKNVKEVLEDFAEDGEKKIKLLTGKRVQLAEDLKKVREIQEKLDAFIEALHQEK
inactive: vemurafenib 0.022 | [1] 0.029 | barasertib 0.024 | [2] -0.057 | volasertib -0.033 | [3] 0.037 | [4] -0.016 | [5] -0.192 | saracatinib 0.007 | sotrastaurin 0.014

MRPS31 (UniProt Q92665)
inactive: vemurafenib 0.043 | [1] -0.001 | barasertib -0.011 | [2] 0.041 | volasertib -0.004 | [3] -0.026 | [4] -0.046 | [5] 0.034 | saracatinib 0.014 | sotrastaurin 0.021

MTHFD1L (UniProt B7ZM99)
inactive: vemurafenib 0.01 | [1] 0 | barasertib -0.033 | [2] -0.111 | volasertib -0.002 | [3] 0.019 | [4] -0.013 | [5] -0.056 | saracatinib 0.004 | sotrastaurin 0.036
